This is a sample that favours compounds with a hit; in the whole collection about 9.2% have one here.
NPC1 prom act – NPC1 promoter activation. Huh7 NPC1 promoter luciferase reporter, 24 h. Potency, µM (titrated, usually from 9.22 µM), without a hit: at the top dose activation, hits mostly activators. actives 2.4% (n = 320,000); also: % of control where 0% means no effect; nearly all actives have a fitted effect of over 60% in size
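Stable NPC1-promoter luciferase Huh7 line; cpd (DMSO) 24 h, 37 °C, 5% CO2; Amplite luciferase reagent 10 min RT; luminescence readout. qHTS format.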
FLuc modulator – inhibits or activates purified firefly luciferase, miR-21 counter-screen; Potency, µM (top dose mostly 57.5 µM), without a hit: top-dose activity change, negative = inhibition, usual class: inhibitors; P08659; actives 6.9% (n = 360,000); purified FLuc, Km substrates, luminescence inhibition;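 also: plate controls were vehicle for no effect and reference inhibitor for full effect; nearly all actives have a fitted effect of over 55% in size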
Target sequence (P08659 whole entry, looked up): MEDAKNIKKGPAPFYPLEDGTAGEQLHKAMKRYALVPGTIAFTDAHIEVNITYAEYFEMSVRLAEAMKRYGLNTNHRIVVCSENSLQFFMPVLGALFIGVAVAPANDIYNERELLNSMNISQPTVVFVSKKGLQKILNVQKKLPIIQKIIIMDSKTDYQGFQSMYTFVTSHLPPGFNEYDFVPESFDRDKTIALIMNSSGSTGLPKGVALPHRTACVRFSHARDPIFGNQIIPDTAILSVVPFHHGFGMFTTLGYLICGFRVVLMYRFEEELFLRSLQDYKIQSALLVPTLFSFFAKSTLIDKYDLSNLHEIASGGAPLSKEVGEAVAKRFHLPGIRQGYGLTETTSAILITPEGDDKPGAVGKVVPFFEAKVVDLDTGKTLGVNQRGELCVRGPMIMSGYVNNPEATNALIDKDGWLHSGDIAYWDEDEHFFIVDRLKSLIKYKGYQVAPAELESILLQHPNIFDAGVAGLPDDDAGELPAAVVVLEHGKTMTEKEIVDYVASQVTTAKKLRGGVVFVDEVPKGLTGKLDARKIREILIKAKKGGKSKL
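Purified P. pyralis luciferase, 10 nM final, with Km-level 10 uM D-luciferin and 10 uM ATP in 50 mM Tris acetate pH 7.5, 10 mM Mg acetate, 0.01% Tween-20, 0.05% BSA; 6-point qHTS titration about 60 µM downward; luminescence read.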
SMN2 splice enh – increases expression of the SMN2 splice variant. actives 2.8% (n = 210,000). Potency, µM (highest dose often 46.1 µM), without a hit: at the top dose activity change, positive = activation, most hits filed as activators. HEK293 SMN2-luciferase splicing reporter, luminescence, 30-36 h; also: % of control where 0% means no effect; nearly all actives have a fitted effect of over 55% in size
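HEK293 cells carry an SMN2 […]–luciferase reporter in which exon 7 inclusion puts luciferase in frame. Cells were plated 10-12 h before compound addition, then incubated 30-36 h at 37C. ONE-Glo luminescence was read; sodium butyrate at 4.5 mM final served as control.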
ELG1 repair inh – ELG1-dependent DNA repair inhibition | HEK293T ELG1-luciferase reporter, luminescence, 16 h; DNA damage induced by 5-fluorouridine | Potency, µM (highest dose often 46.1 µM), for inactives: at the top dose activity change, negative = inhibition, actives largely listed as inhibitors | actives 2.3% (n = 330,000); also: % is scaled to controls: 0 for no effect and ±100 for the full control effect; nearly all actives have a fitted effect of over 55% in size
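DMSO vehicle served as the neutral condition. Each well held 2,000 cells given 5-fluorouridine plus compound; after 16 hr at 37 °C/5% CO2, ONE-Glo was added and luciferase measured 30 min later.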
ELG1 genotox – genotoxicity induction in ELG1-luciferase HEK293T cells; HEK293T ELG1-luciferase reporter, luminescence, 16 h; Potency, µM (doses to about 46 µM), for the others: at the highest dose activity change, positive = activation, hits mostly activators; actives 1.3% (n = 330,000); also: % of control where 0% means no effect; nearly all actives have a fitted effect of over 60% in size
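Genotoxic stress is detected as increased luminescence from luciferase-tagged ELG1 in HEK293T cells, measured with ONE-Glo after a 16 hr treatment at 37 °C.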
Rab9 prom act – activates the Rab9 promoter. Huh7 Rab9 promoter-luciferase reporter, luminescence, 24 h. Potency, µM (highest dose often 9.22 µM), inactives show at the top dose activation, negative = inhibition, usual class: activators. actives 2.8% (n = 320,000). AID 485297; also: % of control where 0% means no effect; nearly all actives have a fitted effect of over 60% in size
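Cell-based reporter: Huh7 stable for Rab9 promoter-driven luciferase, plated in reduced-serum medium with 10% FBS at 1500 cells/well, compound-treated 24 h at 37 °C, luminescence read after 10 min reagent.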
Numbers without * were called inactive; ? = inconclusive; . = not tested or not shown; [ ] = remark or other dose. Calls follow the shape of the dose curve; as a rule, active = well fitted curve in the direction sought with a large enough effect; inconclusive = small, poorly fitted or top-dose-only effect, or another doubt; inactive = no such curve, though single readings can be large; an effect the other way counts as inactive or inconclusive. Potency is read from the fitted curve at half-maximal effect.

SMILES	NPC1 prom act	FLuc modulator	SMN2 splice enh	ELG1 repair inh	ELG1 genotox	Rab9 prom act
COc1ccc(OCCC(=O)N2CCCCC2)cc1	30%	?	18µM*	?	11%	29%
COc1ccc(OC)c(/C=C/C(=O)Nc2ccc(C(=O)OCCC(C)C)cc2)c1	.	0%	-8%	.	.	.
Cc1ccc(NC(=O)c2cc(S(=O)(=O)N3CCC(C)CC3)cn2C)cc1Cl	.	-2%	.	.	.	.
COC(=O)[C@@H](NC(=O)O[C@@H]1C(=O)c2cc(Br)ccc2O[C@H]1c1ccc2c(c1)OCO2)C(C)C	.	.	-3%	.	.	.
COc1ccc(-c2ccc(OC)cc2)cc1	10%	?	.	?	12%	7%
COc1ccc(/C=C/C(=O)NC(=S)Nc2ccc(S(=O)(=O)Nc3cc(OC)ncn3)cc2)cc1	-1%	15µM*	0%	9%	1%	5%
Oc1ccc(C2C[C@H]3CC[C@@H]2C3)cc1O (stereo partly drawn)	-15%	12µM*	.	3%	?	7%
COC(=O)c1c(C)[nH]c(C(=O)OCC(=O)c2ccc(C)s2)c1C	.	.	.	?	13%	.
COC(=O)c1c(-c2ccc(F)cc2)csc1NC(=O)c1ccco1	?	7.6µM*	-1%	?	18%	2.2µM*
Cc1ccc(N(CCC#N)C(=O)CCl)cc1C	-35%	12%	-117%	18µM*	-10%	-42%
O=C(NNS(=O)(=O)c1ccc([N+](=O)[O-])cc1)C(=O)Nc1cccc(C(=O)O)c1	1%	17µM*	.	23%	4%	11%
COc1ccc2c(Cl)c(C(N)=O)sc2c1	13%	15µM*	16%	0%	-3%	21%
COc1cccc(-n2c(=O)c3c(C)c(C)sc3n(CC(=O)NCCc3ccc(OC)c(OC)c3)c2=O)c1	.	-2%	-6%	.	.	.
Nc1nonc1C(=Nc1ccc(Br)cc1)NO	1%	5%	-33%	15%	5%	-3%
CC(=O)NS(=O)(=O)c1ccc(NC(=O)CC(C)c2ccccc2)cc1 (stereo not drawn)	0%	6%	-3%	2%	-2%	0%
Cc1onc(-c2ccccc2Cl)c1C(=O)Nc1nc2ccc(S(C)(=O)=O)cc2s1	-1%	12µM*	1%	?	-2%	0%
COc1cccc(C(=O)Nc2ccc(NC(=O)Cc3ccccc3)cc2)c1	2%	0%	.	2%	13%	5%
O=C(NCCc1ccc(F)cc1)NC12CC3CC(CC(C3)C1)C2	2.5µM*	11µM*	.	?	?	3.5µM*
COc1ccc(CNC(=O)C2CCN(S(=O)(=O)N3CCC(C)CC3)CC2)c(OC)c1	.	2%	.	.	.	.
COc1cccc2cc(-c3nc4ccc(C)cc4[nH]3)c(=O)oc12	.	0.54µM*	.	.	.	.
COc1cccc(C2CC(=O)Nc3cc(OC)c(OC)c(OC)c32)c1OC(C)C (stereo not drawn)	.	0%	18µM*	.	.	.
Cc1cc(NC(=O)c2ccc(Cl)cc2)c(C(C)C)cc1O	6%	?	-6%	-10%	-3%	5%
CCc1ccc(/C=C2\Oc3cc(OC(=O)N4CCOCC4)ccc3C2=O)cc1	-6%	7.6µM*	-47%	-10%	0%	-10%
COC(=O)Cc1ccc(NC(=S)N2CCN(c3ccc(OC)cc3)CC2)cc1	-2%	5%	-46%	-14%	-4%	-2%
O=C1CCCc2nc(N3CCN(Cc4ccccc4)CC3)ncc21	-4%	-2%	-28%	?	-10%	0%
COCCn1c(C)cc(O)c(C(c2ccc(OC)cc2)N2CCN(c3ccccc3)CC2)c1=O (stereo not drawn)	.	-11%	.	.	.	.
CCOc1ccc(NS(=O)(=O)c2ccc3[nH]cc(C(=O)N(CC)CC)c(=O)c3c2)cc1	0.45µM*	2.7µM*	3.5µM*	?	?	0.4µM*
O=C(CCc1nnc(-c2ccc(-c3ccccc3)cc2)o1)NCCc1ccccn1	19%	19µM*	.	?	?	14%
COc1ccc(C2=Nc3ccccc3NC(c3cccs3)=N2)cc1	.	?	-1%	.	.	.
